From PubChem BioAssay (NCI)
The panel holds about 79,000 compounds, 15% with a hit somewhere; the sample as a whole holds those more often. Values without a mark were called inactive. Activity calls are given as the source filed them. No stated cut-off is given here; in the data, active means growth inhibition above about 70%; inactive means the rest.

Legend:
[1] = NCI Yeast Anticancer Drug Screen. Data for the rad50 strain (AID 155);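 further: 0% = growth of vehicle-only cultures of the same strain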; details: S. cerevisiae rad50 strain growth inhibition; at 50.0 µM; active compounds read high
In short: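 DNA repair mutant yeast, compound exposure, growth read-out; inhibition is taken relative to vehicle.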

[2] = NCI Yeast Anticancer Drug Screen. Data for the mec2-1 strain (AID 157); details: S. cerevisiae mec2-1 strain, at 50.0 µM, active compounds read high
In short: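 Test agents were screened against the mec2-1 yeast strain, with defined DNA repair or cell cycle alteration. Growth was scored as inhibition against vehicle-only controls.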

[3] = NCI Yeast Anticancer Drug Screen. Data for the sgs1 mgt1 strain (AID 161);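 further: 0% = growth of cultures given vehicle only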; details: S. cerevisiae sgs1 mgt1 strain, at 50.0 µM, active compounds read high
In short: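 Genetically altered yeast, compound exposure, growth inhibition relative to vehicle.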

[4] = NCI Yeast Anticancer Drug Screen. Data for the cln2 rad14 strain (AID 165);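 further: 0% = growth equal to vehicle treated cultures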; details: S. cerevisiae cln2 rad14 strain, at 50.0 µM, active compounds read high
In short: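 Growth of compound-exposed yeast (cln2 rad14 genotype) measured and expressed as inhibition relative to vehicle.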

[5] = NCI Yeast Anticancer Drug Screen. Data for the bub3 strain (AID 167); details: S. cerevisiae bub3 mutant strain, at 50.0 µM, active compounds read high
In short: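 In this screen, a yeast mutant lacking normal mitotic checkpoint function is challenged with compound. Relative growth versus vehicle gives the inhibition value.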

[6] = NCI Yeast Anticancer Drug Screen. Data for the mlh1 rad18 strain (AID 175); details: S. cerevisiae mlh1 rad18 strain growth inhibition; at 50.0 µM; active compounds read high
In short: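 In this whole-cell yeast screen, a strain with altered DNA damage repair is challenged with compound, and its growth is measured against matched vehicle-treated controls.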

SMILES | growth inhibition [1] [%] | growth inhibition [2] [%] | growth inhibition [3] | growth inhibition [4] [%] | growth inhibition [5] | growth inhibition [6]
Nc1nc(N)c2c(n1)CCC(CNc1ccc(C(=O)NC(CCC(=O)O)C(=O)O)cc1)C2 (stereo not drawn) | 23.6 | 30.6 | 38.3% | 40.2 | -3.8% | 29.7%
CCCc1cc(OC(=O)c2c(O)cc(OC)cc2CCC)cc(O)c1C(=O)O | 35.1 | 44.1 | 15.9% | 49.2 | 32% | 24.5%
Cc1nc(N)sc1C | 12.7 | -26.9 | 16.6% | 7.7 | 25.6% | 26.2%
c1ccc(CN(CCNc2ccccc2)c2ccccc2)cc1 | 13.2 | 48.4 | 46.2% | 5.1 | 50.6% | 3.7%
O=CNNC(=O)CN1C(=O)c2ccccc2C1=O | 3.3 | -0.45 | 3.4% | 17.8 | -3.35% | -6.65%
O=CNc1ccc(Br)cc1 | -8.3 | -0.9 | 11.4% | 0.7 | -1.15% | 9.95%
CN(C)c1ccc(C=Nc2cc(Cl)ccc2O)cc1 | 38.9 | 23.2 | 37.4% | -2.9 | 66% | 52.9%
COc1cc2c(c3c1c(=S)c1ccccc1n3C)C=CC(C)(C)O2 | 59.5 | 18.9 | 86.2% (active) | 27.1 | 82.7% (active) | 78.1% (active)
CCN(CC)C(=O)Nc1cccc(O)c1 | -6.55 | 6.65 | -2.6% | -28.7 | -0.25% | 5.65%
CCc1cccc(C)c1NC(=O)C1=C(C)NC(C)=C(C(=O)Nc2c(C)cccc2CC)C1c1ccc([N+](=O)[O-])cc1 | 40.8 | 34.2 | 42.2% | 18.4 | 36.9% | 46.7%
CCOC(=O)/C(O)=C(/C=N\C(=S)Nc1ccccc1Cl)C(=O)OCC | -44 | -55.3 | -28.4% | 5.35 | -26.2% | -41.4%
O=C(O)c1cnc2cc3c(cc2c1Nc1cccc(Cl)c1)OCO3 | -2.25 | -4.05 | 4.45% | -27.5 | -8.6% | -12.6%
CSSC(SC)SC | 31.9 | -7.85 | 13.6% | -21.1 | -11.6% | 29.6%
O=C1C(=O)c2ccccc2C(O)=C1CN(CCO)CCO | 10.8 | 19.8 | 24.2% | -8.25 | 23.4% | 26.2%
CCOC(=O)c1cc(-c2ccc(OC)c(OC)c2)c[nH]1 | 14.6 | -2.3 | 40.2% | 12.6 | 23.1% | 28%
CC(C)N1C(=O)c2ccccc2C1=O | 26.8 | 22.1 | 14.7% | 19.8 | 15.1% | 14.3%
Cc1cc(NC(=O)C(=O)Cc2cnc3ccccc3n2)c(S(=O)(=O)O)cc1Cl | 1.45 | 12.8 | -2.7% | -23 | -11.2% | -7.8%
C/C=C/C=N/NS(=O)(=O)c1ccc(C)cc1 | 11.3 | 17.8 | -4.1% | -45.4 | -1% | -12.4%
CC(=O)OC1(C#N)CCCCC1 | 5.7 | -2.3 | -7.05% | 23.1 | 4.8% | 14.4%

SMILES | growth inhibition [1] [%] | growth inhibition [2] [%] | growth inhibition [3] | growth inhibition [4] [%] | growth inhibition [5] | growth inhibition [6]
CCOc1cn(C2CC(O)C(CO)O2)c(=O)[nH]c1=O (stereo not drawn) | -1.35 | 7.75 | -6.95% | -10.9 | -16.2% | 23.6%
CCCOC(=O)Nc1cccc(C)c1 | 17.7 | -5.65 | -15.7% | 0.4 | 3% | 8.95%
O=S(=O)(c1ccccc1)c1ccc(O)cc1 | -20.8 | -23.8 | -16.9% | -29.8 | -8.35% | -15.7%
Nc1nc(N)c(N2CCN(Cc3ccccc3)CC2)c(Cl)n1 | 30.1 | 10.8 | 33.1% | 18.9 | 18.3% | 27.4%
Cc1ccc(S(=O)(=O)OC[C@H]2CC=CC[C@@H]2COS(=O)(=O)c2ccc(C)cc2)cc1 | -18.6 | 31.6 | 0.6% | -29.6 | 3.2% | -6.1%
NC1=NN(c2ccccc2)C(=O)C1C(=O)C(=O)Nc1ccc(Cl)c(Cl)c1 (stereo not drawn) | -6.4 | -23.8 | 11.8% | 0.15 | 12.2% | -6.2%
NC1CCC2(O)c3ccccc3C2C1 (stereo not drawn) | -0.95 | 0.05 | 22.2% | 18.9 | 5.7% | 7.35%
C=CCC1=C(C)C(O)CC1=O (stereo not drawn) | -21.9 | -13.7 | -0.75% | -15.7 | 0.7% | -41.6%
O=[N+]([O-])c1ccc2nc(/C=C(\O)c3ccccc3)c(/C=C(\O)c3ccc(Cl)cc3)nc2c1 | -10.1 | -28.2 | -52.5% | -66.3 | -62.1% | -31.2%
C/C(=N\[N+](C)(C)C)c1ccc(C)c(C)c1 | 9.45 | -38 | -23.2% | 17.9 | -56.2% | -5%
Cc1sc2c(c1C)C(=O)c1cccn1-2 | 4.95 | -27.8 | -21.6% | -2.8 | -13.9% | -1%
CCOc1ccc(Nc2nc(C)c(C(=O)CC(=O)C(=O)Nc3ccc(C(C)C)cc3C(C)C)s2)cc1 | -31.2 | 10.1 | 5.45% | -14.8 | -20% | -38.4%
COc1ccc2c(c1)C[N+](C)(C)[B-]O2 | -1.6 | -1.55 | 5.45% | -8.65 | 2.1% | 6.75%
O=C/C(Cl)=C\Nc1ccc(C(=O)O)cc1 | -0.25 | 2.15 | -0.2% | -23.1 | -0.4% | -10.7%
COc1ccc(C)cc1S(=O)(=O)c1c(Cl)cccc1[N+](=O)[O-] | -5.95 | -15.4 | 2.25% | -20.5 | -1.3% | -36.8%
O=c1c(Br)nn(C(c2ccccc2)c2ccccc2)c(=O)n1C(c1ccccc1)c1ccccc1 | 23.1 | 2.25 | 10.1% | 15.8 | 3.6% | 13.1%
N#Cc1c2c(c(N=P(c3ccccc3)(c3ccccc3)c3ccccc3)n3c1nc1ccccc13)CCCC2 | 44.6 | 5.5 | 14.9% | 41.9 | 30% | 26.9%
O=C(S)C(=O)Cc1cn[nH]n1 | -3.95 | -1.9 | -4.5% | 6.15 | -7.25% | -26.8%
CC(=O)OC(C(=O)Nc1nncs1)c1ccccc1 (stereo not drawn) | 7.05 | -22.9 | 7.25% | 8.05 | 11.2% | 18.1%
